# Laboratory results published in the supplement of paper PMC13380429.
# Legend:
# [1] = system: Vero E6 infected with SARS-CoV-2; assay: morphology score (similarity to uninfected cells); higher = more like uninfected cells; settings: 24 h
# [2] = system: Vero E6 infected with SARS-CoV-2; assay: SARS-CoV-2 infection rate relative to infected DMSO; higher = more infection, active = 60 or less; settings: 24 h
SMILES,morphology score [1],SARS-CoV-2 infection rate [2]
CCN1CCN(Cc2ccc(-c3cc4c(N[C@H](C)c5ccccc5)ncnc4[nH]3)cc2)CC1 (10 µM),-0.144,124% (inactive)
c1cc(Cc2cnc[nH]2)ccn1 [immethridine] (10 µM),0.158,109% (inactive)
Cc1ccc(-c2ncc(Cl)cc2-c2ccc(S(C)(=O)=O)cc2)cn1 [etoricoxib] (10 µM),-0.139,114% (inactive)
COc1cc(-c2cc(-c3cccc(O)c3)cnc2N)cc(OC)c1OC (10 µM),0.51,95% (inactive)
Cc1ccsc1/C=C/C1=NCCCN1C [morantel] (10 µM),-0.00401,99.5% (inactive)
COc1ccc(C(=O)NCc2ccc(OCCN(C)C)cc2)cc1OC [itopride] (10 µM),0.19,90.5% (inactive)
N#Cc1c(Oc2ccc(F)c(NC(=O)Cc3cccc(C(F)(F)F)c3)c2)ccc2nc(NC(=O)C3CC3)sc12 (10 µM),-0.304,108% (inactive)
COc1ccc(O)cc1 [mequinol] (10 µM),-0.0349,105% (inactive)
CN(C)CCCCC(=O)Nc1ccc(NC(=S)NC(=O)c2ccc(C(C)(C)C)cc2)cc1 [tenovin-6] (0.833333 µM),-0.102,86% (inactive)
O=c1c2ccccc2[se]n1-c1ccccc1 [ebselen] (10 µM),0.34,84% (inactive)
Oc1ccc2c3c1O[C@H]1c4oc5ccccc5c4C[C@@]4(O)[C@@H](C2)N(CC2CC2)CC[C@]314 [naltriben] (10 µM),-0.128,106% (inactive)
CC(=O)NCCCOc1ccc(C(=O)N2CCC(N3C(=O)CCc4ccccc43)CC2)cc1 (10 µM),0.184,102% (inactive)
CCN(c1ccccc1)c1cc(=NC)n(C)c(C)n1 (10 µM),0.203,94% (inactive)
CCCCCCOc1nsnc1C1=CCCN(C)C1 [xanomeline] (10 µM),0.44,71.5% (inactive)
OC(c1ccc(-c2ccc(CN3CCN(Cc4ccncc4)CC3)cc2)c(F)c1)(C(F)(F)F)C(F)(F)F (10 µM),-0.228,104% (inactive)
CCCCc1nn(-c2ccccc2C(F)(F)F)c(=O)n1Cc1ccc(-c2ccccc2S(=O)(=O)NC(=O)c2sccc2C)cc1 (10 µM),0.0872,104% (inactive)
c1ccc(-c2ccc(C(c3ccccc3)n3ccnc3)cc2)cc1 (stereo unspecified) [bifonazole] (10 µM),0.407,79% (inactive)
CC1(C)CCC[C@]2(C)[C@H]3CC(=O)O[C@]3(C)CC[C@@H]12 [Sclareolide (Norambreinolide)] (10 µM),0.184,106% (inactive)
COc1cc2ncnc(Sc3nnc(C)s3)c2cc1OC (10 µM),0.403,102% (inactive)
O=C(O)c1cccnc1 [niacin] (10 µM),0.195,102% (inactive)

SMILES,morphology score [1],SARS-CoV-2 infection rate [2]
CN1C(=O)N(c2cc(Cl)cc(Cl)c2)C(=O)[C@@]1(C)Cc1ccc(Br)cc1 (10 µM),0.25,96.5% (inactive)
Cc1cn(-c2cc(NC(=O)c3ccc(C)c(Nc4nccc(-c5cccnc5)n4)c3)cc(C(F)(F)F)c2)cn1 [nilotinib] (10 µM),0.334,96.5% (inactive)
COC(=O)C1=C(C)NC(C)=C(C(=O)OCC(C)C)C1c1ccccc1[N+](=O)[O-] (stereo unspecified) [nisoldipine] (0.833333 µM),-0.0369,112% (inactive)
"BrC1C(Br)C(Br)C(Br)C(Br)C1Br (stereo unspecified) [1,2,3,4,5,6-hexabromocyclohexane] (10 µM)",0.416,85% (inactive)
COc1ccc(NC(=O)c2ccc(C(=N)N(C)C)cc2)c(C(=O)Nc2ccc(Cl)cn2)c1 [betrixaban] (10 µM),0.0893,91% (inactive)
C[C@H]1COc2c(C3(N)CC3)c(F)cc3c(=O)c(C(=O)O)cn1c23 [pazufloxacin] (10 µM),0.202,103% (inactive)
Cc1ccc(NC(=O)CCCCCC(=O)Nc2ccccc2N)cc1 (0.833333 µM),-0.0538,103% (inactive)
C[N@+]1(CC2CC2)CC[C@]23c4c5ccc(O)c4O[C@H]2C(=O)CC[C@@]3(O)[C@H]1C5 [methylnaltrexone] (10 µM),-0.0178,118% (inactive)
Clc1ccc(C(Cn2ccnc2)OCc2c(Cl)cccc2Cl)c(Cl)c1 (stereo unspecified) [isoconazole] (10 µM),0.222,104% (inactive)
O=C(NCc1ccncc1)C12CC3CC(C1)CC(c1ccc(Cl)cc1)(C3)C2 (10 µM),0.00848,97% (inactive)
Cc1csc(NC(=O)CSc2ccc(-c3ccccc3)nn2)n1 (10 µM),0.49,68.5% (inactive)
C[C@H](N)[C@H](O)c1cccc(O)c1 [metaraminol] (10 µM),-0.0578,104% (inactive)
COc1cccc(N2CCN(C3=Nc4c(F)cccc4[C@H](CC(=O)O)N3c3cc(C(F)(F)F)ccc3OC)CC2)c1 [letermovir] (10 µM),-0.0548,109% (inactive)
O=C(O)c1ccccc1Nc1cccc(OCc2ccc3ccccc3n2)c1 (10 µM),0.0319,95.5% (inactive)
N=C(N)c1cc2ccc(OC(=O)c3cccs3)cc2s1 (10 µM),0.578,76% (inactive)
Cc1[nH]c(/C=C2\C(=O)Nc3ccc(S(=O)(=O)Cc4c(Cl)cccc4Cl)cc32)c(C)c1C(=O)N1CCC[C@@H]1CN1CCCC1 (0.833333 µM),0.159,106% (inactive)
CC(C)n1nc(-c2ccc3oc(N)nc3c2)c2c(N)ncnc21 (0.833333 µM),-0.0142,102% (inactive)
Cc1cc(C)cc(OCC2CNC(=O)O2)c1 (stereo unspecified) [metaxalone] (10 µM),0.134,97% (inactive)
CCN(CC)CCOC(=O)C(Cc1cccc2ccccc12)CC1CCCO1 (mixture of isomers) [naftidrofuryl] (10 µM),0.14,104% (inactive)
CC(C)(C)C(=O)OCC(=O)[C@H]1CC[C@H]2[C@@H]3CCC4=CC(=O)CC[C@]4(C)[C@H]3CC[C@]12C [desoxycorticosterone-pivalate] (10 µM),0.123,106% (inactive)

SMILES,morphology score [1],SARS-CoV-2 infection rate [2]
C[C@@H](O)[C@H]1C(=O)N2C(C(=O)O)=C(S[C@@H]3CN[C@H](C(=O)Nc4cccc(C(=O)O)c4)C3)[C@H](C)[C@H]12 [ertapenem] (10 µM),0.126,106% (inactive)
C#Cc1cncc([C@@H]2CCCN2C)c1 [altinicline] (10 µM),0.0585,98.5% (inactive)
O=C(Nc1ccc(OC(F)(F)F)cc1)c1sccc1NCc1ccnc2ccccc12 (10 µM),0.0678,90% (inactive)
CN1CCc2cc3c(cc2[C@H]1[C@@H]1OC(=O)c2c1ccc1c2OCO1)OCO3 [bicuculline-(+)] (10 µM),-0.0434,98% (inactive)
Cc1ccc(S(=O)(=O)N2CCC[C@H]2c2ccc(F)cc2)cc1 (10 µM),-0.114,110% (inactive)
CCCCn1ccc(N2CCC(c3ccccc3)CC2)c(Cl)c1=O (10 µM),-0.265,116% (inactive)
COc1ccc2cccc(CCNC(C)=O)c2c1 [agomelatine] (10 µM),0.11,114% (inactive)
CC(C)(C)c1cc(NC(=O)Nc2ccc(-c3cn4c(n3)sc3cc(OCCN5CCOCC5)ccc34)cc2)no1 [quizartinib] (10 µM),0.177,97.5% (inactive)
C[C@](N)(Cc1ccc(O)cc1)C(=O)O [metirosine] (10 µM),-0.111,112% (inactive)
CCCCCCCCCCCCCC[C@@H](O)[C@@H](O)[C@@H](N)CO [phytosphingosine] (10 µM),-0.0786,108% (inactive)
FC(F)(F)c1ccc(CNc2ccc(Cc3c[nH]c4ncccc34)cn2)cc1 (10 µM),0.0358,110% (inactive)
c1ccc(Oc2cccnc2)cc1 (10 µM),0.0741,103% (inactive)
CCCCCNCC(N)=O [milacemide] (10 µM),0.0276,99% (inactive)
NC(Cc1ccc(I)cc1)C(=O)O (stereo in doubt) [4-iodo-L-phenylalanine] (10 µM),0.202,105% (inactive)
N=C(NCCC[C@H](N)C(=O)O)N[N+](=O)[O-] [NG-nitro-arginine] (10 µM),-0.0213,108% (inactive)
CC(=O)[C@]1(N)Cc2c(O)c3c(c(O)c2[C@@H](O[C@H]2C[C@H](O)[C@H](O)CO2)C1)C(=O)c1ccccc1C3=O [amrubicin] (0.833333 µM),0.065,92.5% (inactive)
CCCCC[C@H](O)/C=C/[C@H]1[C@H](O)CC(=O)[C@@H]1C/C=C\CCCC(=O)O [dinoprostone] (10 µM),0.144,95.5% (inactive)
CCNC(=O)[C@H]1O[C@@H](n2cnc3c(N)ncnc32)[C@H](O)[C@@H]1O (10 µM),0.184,92% (inactive)
